Source: PubChem BioAssay
Cycloheximide cs: counter-screen for Shiga toxin inhibitors: cycloheximide protein synthesis inhibition | max response, % | hit rate 12% among 300,000 | cell reporter, cycloheximide protein synthesis inhibition counterscreen | AID 2314; in the data active means max response mostly above about 13%, no sharp cut-off; inactive means mostly below about 14%; further: read at 38.3 µM for the half of the compounds with a filed dose; 0% is about no effect
Shiga inhibitor: Shiga toxin inhibition; AID 2315; hit rate 9.2% among 290,000; Vero cells, Shiga toxin protein synthesis inhibition reporter; inhibition, % at 38.7 µM; in the data active means inhibition mostly above about 28%, no sharp cut-off; inactive means mostly below about 43%; further: 0% is about no effect
Pf growth 48h: P. falciparum growth inhibition at 48 hours (one generation) | hit rate 5.9% among 310,000 | AID 504832 | Potency, µM (titrated, usually from 28.7 µM), without a hit: top-dose activity change, negative = inhibition, usual class: inhibitors | P. falciparum luciferase growth in erythrocytes, 48 h; further: potency means the concentration at half of the fitted maximal effect; on the % scale 0 is the no-effect control and ±100 the full control effect
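Luminescence readout; reporter = integrated firefly luciferase in P. falciparum. RBC culture at 2% hematocrit, 0.1% parasitemia final, 37 C/5% CO2; decreased signal taken as growth inhibition.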
Pf growth 96h: P. falciparum growth inhibition at 96 hour, primary screen for plastid delayed-death inhibitors. AID 504834. P. falciparum luciferase reporter growth, 96 h. hit rate 6.9% among 320,000. Potency, µM (titrated, usually from 28.7 µM), inactives show top-dose activity change, negative = inhibition, actives largely listed as inhibitors; further: potency means the concentration at half of the fitted maximal effect; on the % scale 0 is the no-effect control and ±100 the full control effect
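Two parasite generations (96 h, 37 C, 5% CO2) of compound exposure in infected erythrocytes (0.05% parasitemia, 2% hematocrit). Luciferase-reporter P. falciparum; decreased luminescence indicates inhibited growth, aimed at apicoplast-acting delayed death.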
Active calls of the source: *. Only some compounds are listed: those with a hit (about 21% of all), similar ones and a draw of the others. Unless noted, the call rests on the fitted dose curve; in most records, active means well fitted inhibition curve with a large enough effect; inconclusive means small, poorly fitted or top-dose-only effect, or another doubt; inactive means no such curve, though single readings can be large or run the other way.

For Cc1ccc(-c2csc3nc(SCC(=O)Nc4ccc(Cl)c(C(=O)O)c4)[nH]c(=O)c23)cc1 the results were Cycloheximide cs 2, Shiga inhibitor 2, Pf growth 48h 26% and Pf growth 96h 33%.
`COc1ccc(NC(=S)NCc2ccc(Cl)cc2)c(OC)c1` gave Cycloheximide cs 15*, Pf growth 48h inconclusive and Pf growth 96h inconclusive.
Screening Cc1ccc(NC2CCCN(C(=O)c3ccccn3)C2)cc1C (stereo unspecified) returned Cycloheximide cs 9, Shiga inhibitor -4, Pf growth 48h 2% and Pf growth 96h 13µM*.
`Cc1ccc(S(=O)(=O)NCCn2cnc([N+](=O)[O-])n2)cc1` gave Cycloheximide cs 6, Shiga inhibitor -4, Pf growth 48h -8% and Pf growth 96h 38%.
`Cc1ccc(-c2noc(CN3CCCCC3)n2)cc1` gave Cycloheximide cs 49*, Shiga inhibitor 91* and Pf growth 96h 166%.
Screening C/C=C(\C)C(=O)NCCN1C2=NC[C@H](C(C)C)N2C[C@@H]1Cc1ccc(OC)cc1 returned Cycloheximide cs -2, Shiga inhibitor 1, Pf growth 48h 48% and Pf growth 96h 90%.
Screening O=C(CSCc1ccccc1)Nc1ccc(F)cc1F returned Cycloheximide cs 21*, Shiga inhibitor 49*, Pf growth 48h 17% and Pf growth 96h 18%.
Screening CC1(C)CC(N2CCOCC2)=CC(=[N+]2CCOCC2)C1 returned Cycloheximide cs -2, Shiga inhibitor -4, Pf growth 48h 13µM* and Pf growth 96h 8.3µM*.
Cc1ccc(NC(=O)C(C)N2CCN(C)CC2)cc1S(=O)(=O)N1CCOCC1 (stereo unspecified) was read as Pf growth 48h 1% and Pf growth 96h -3%.
NC1=NC[C@H](Cc2ccccc2)N1CCc1cc(C(F)(F)F)cc(C(F)(F)F)c1 was read as Cycloheximide cs -3, Shiga inhibitor -6, Pf growth 48h 3.3µM* and Pf growth 96h inconclusive.
CCS(=O)(=O)c1nc(S(=O)(=O)c2ccc(C)cc2)c(NCCCn2ccnc2)s1 was read as Cycloheximide cs -2, Shiga inhibitor 13, Pf growth 48h -5% and Pf growth 96h inconclusive.
`O=C(Nc1nc2ccccc2[nH]1)c1cc2ccccc2o1` gave Cycloheximide cs 35*, Shiga inhibitor 54*, Pf growth 48h -22% and Pf growth 96h -4%.
`COc1ccc(CCC(=O)OCc2csc(CC(=O)Nc3ccccc3C)n2)cc1` gave Cycloheximide cs -2, Shiga inhibitor -2, Pf growth 48h -16% and Pf growth 96h -22%.
`COc1ccc(Cc2nc3ccc(C(=O)N4CCCC4)cc3o2)cc1` gave Cycloheximide cs 70*, Shiga inhibitor 106*, Pf growth 48h inconclusive and Pf growth 96h -85%.
COCCN(C(=O)COC(=O)c1cc2ccccc2cc1O)c1c(N)n(Cc2ccccc2)c(=O)[nH]c1=O was read as Pf growth 48h 16% and Pf growth 96h 42%.
For CCN(CC)c1cc(C)c2cc(NC(=O)c3ccccc3OC)ccc2n1 the results were Cycloheximide cs 0, Shiga inhibitor 8, Pf growth 48h inconclusive and Pf growth 96h 9.3µM*.
O=[N+]([O-])c1ccc(Cl)cc1Sc1nc2ccccc2o1 was read as Cycloheximide cs 0, Shiga inhibitor 17, Pf growth 48h 8.3µM* and Pf growth 96h 8%.
Cc1ccc(C23CC4CC(CC(CN)(C4)C2)C3)cc1 was read as Cycloheximide cs -5, Shiga inhibitor -24, Pf growth 48h 10µM* and Pf growth 96h inconclusive.
COc1ccc(NC(=O)CSc2nccn2-c2ccccc2)cc1 was read as Cycloheximide cs 22*, Shiga inhibitor 39, Pf growth 48h 15% and Pf growth 96h 2%.
`Cc1ccc(-c2c(C(=O)NCc3ccc(F)cc3)oc(=O)c3ccccc23)cc1` gave Cycloheximide cs -2, Shiga inhibitor 7, Pf growth 48h 17% and Pf growth 96h -13%.
Screening COc1ccc(O)c(C(=O)/C=C/c2cc3ccccc3o2)c1 returned Cycloheximide cs 37 and Shiga inhibitor 18.
`COc1ccc(OC)c(NC(=O)CSc2nc(N3CCOCC3)nc(N3CCOCC3)n2)c1` gave Cycloheximide cs -3, Shiga inhibitor -10, Pf growth 48h 0% and Pf growth 96h inconclusive.
For Cc1ccc2sc(-c3ccc(NC(=O)CCN4C(=O)c5ccccc5C4=O)cc3)nc2c1 the results were Cycloheximide cs 50*, Shiga inhibitor 85*, Pf growth 48h 137% and Pf growth 96h 9.3µM*.
Screening COc1cccc(C(=O)N/N=C(\C)CC(=O)Nc2ccc(N(C)C)cc2)c1 returned Cycloheximide cs 41*, Shiga inhibitor 57, Pf growth 48h -50% and Pf growth 96h 5%.
CSc1ccc(/C=N\Nc2nncn2N)cc1 was read as Cycloheximide cs 28*, Shiga inhibitor 76*, Pf growth 48h -12% and Pf growth 96h 36%.
Cc1ccccc1OCCC(=O)N1CCN(S(=O)(=O)c2ccc(F)cc2)CC1 was read as Cycloheximide cs 1, Shiga inhibitor 1, Pf growth 48h inconclusive and Pf growth 96h -15%.
Screening CCCOC(=O)C1=C(C)NC2=C(C(=O)CC(C)(C)C2)C1c1ccc(N(C)C)cc1 (stereo unspecified) returned Cycloheximide cs -3, Shiga inhibitor -10, Pf growth 48h inconclusive and Pf growth 96h -2%.
For O=C1/C(=N/n2cnnc2)c2ccccc2N1Cc1ccccc1 the results were Cycloheximide cs -2, Shiga inhibitor -5, Pf growth 48h -11% and Pf growth 96h 9.3µM*.
Screening COc1ccccc1-n1nc(C(=O)O)c2ccccc2c1=O returned Cycloheximide cs -2, Shiga inhibitor -3, Pf growth 48h 1% and Pf growth 96h inconclusive.
Screening CS(=O)(=O)NCCSc1nnnn1-c1ccccc1 returned Cycloheximide cs -1, Shiga inhibitor 1, Pf growth 48h 22% and Pf growth 96h 46%.
For Cn1cc2ccc([N+](=O)[O-])cc2n1 the results were Cycloheximide cs -2, Shiga inhibitor -3, Pf growth 48h 22% and Pf growth 96h 33%.
Screening O=C(NCc1ccccc1Cl)C1CCN(S(=O)(=O)c2ccc(N3CCCC3=O)cc2)CC1 returned Cycloheximide cs -3, Shiga inhibitor -5, Pf growth 48h inconclusive and Pf growth 96h 9.3µM*.
`CCOC(=O)c1nn2c(C(F)(F)F)cc(-c3ccc(OC)cc3)nc2c1Br` gave Cycloheximide cs -3, Shiga inhibitor -4, Pf growth 48h 26% and Pf growth 96h inconclusive.
`CSc1ccc(S(=O)(=O)NCC(=O)OCC(=O)NCc2cccs2)cc1[N+](=O)[O-]` gave Pf growth 48h 26% and Pf growth 96h 7%.
O=C(COC(=O)COc1cccc(C(F)(F)F)c1)NC1CCCC1 was read as Pf growth 48h 9% and Pf growth 96h 10%.
COc1cccc(/C(C)=N/NC(=O)c2ccc(N(C)C)cc2)c1 was read as Cycloheximide cs 33*, Shiga inhibitor 69*, Pf growth 48h 27% and Pf growth 96h 44%.
Screening COc1cccc(NC2=Nc3cccc4cccc2c34)c1 returned Cycloheximide cs 21*, Shiga inhibitor 24, Pf growth 48h 15% and Pf growth 96h inconclusive.
